Cycloheximide cs – affects cycloheximide protein synthesis inhibition readout, counter-screen; cell reporter, cycloheximide protein synthesis inhibition counterscreen; max response, %; actives 12% (n = 300,000); AID 2314; in the data active = max response mostly above about 13%, no sharp cut-off; inactive = mostly below about 14%; also: read at 38.3 µM for the half of the compounds with a filed dose
Pf growth 48h – inhibits P. falciparum growth in the first generation, 48 h | P. falciparum luciferase growth in erythrocytes, 48 h | Potency, µM (top dose mostly 28.7 µM), most hits filed as inhibitors | actives 5.9% (n = 310,000) | AID 504832
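Read-out is firefly luciferase luminescence from an integrated reporter in P. falciparum, so falling signal marks reduced parasite growth. Infected erythrocytes were at 2% hematocrit and 0.1% parasitemia (final) in Albumax-supplemented RPMI 1640.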
Pf growth 96h – P. falciparum growth inhibition at 96 hours | P. falciparum luciferase reporter growth, 96 h | Potency, µM (series often up to 28.7 µM), actives largely listed as inhibitors | actives 6.9% (n = 320,000) | AID 504834
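Cell-based qHTS: luciferase-tagged P. falciparum in erythrocytes (2% hematocrit, 0.05% parasitemia final) incubated with compounds for 96 hours, 37 C, 5% CO2; luciferase detection reagent then added and luminescence measured.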
Shiga toxin inh – Shiga toxin inhibition. actives 9.2% (n = 290,000). Vero cells, Shiga toxin protein synthesis inhibition reporter. inhibition, % at 38.7 µM; in the data active = inhibition mostly above about 28%, no sharp cut-off; inactive = mostly below about 43%
HCMV antiviral – human cytomegalovirus inhibition; HFF cells, HCMV-luciferase reporter, 72 h; active compounds read low; activity change, negative = inhibition, % at 57.5 µM; actives 4.5% (n = 410,000); in the data active = activity change below about -60%; inconclusive = no clear call, values can overlap the other calls; inactive = above about -39%
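After 16 h attachment at 37C, HFF cells received test compound and HCMV-luciferase (1 PFU/cell); reporter luminescence read 72 h later, data normalized against buffer-only and known inhibitor Salinomycin.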
Large screens that a line does not name were inactive; ! = not confirmed by another sample. The list is not random: actives were taken first. Their share in the collection is about 20%. Unless noted, calls follow the shape of the dose curve; as a rule, active = well fitted inhibition curve with a large enough effect; inconclusive = small, poorly fitted or top-dose-only effect, or another doubt; inactive = no such curve, though single readings can be large or run the other way.

O=C(c1ccc(OC2CCN(CCO)CC2)cc1)N1CCCC1	none (no result: HCMV antiviral)
CC1CCCC(C)N1C(=O)Cn1c(SCC(=O)NCc2ccc3c(c2)OCO3)nc2ccccc21 (centres undefined)	Pf growth 48h 6.57µM, HCMV antiviral -68.3
CC1CC(=O)N(CC(=O)Nc2ccc(F)cc2F)c2ccccc2S1 (centres undefined)	none (no result: Cycloheximide cs, Pf growth 48h, Pf growth 96h, Shiga toxin inh)
Brc1ccc(/C=N/Nc2ccc3ccccc3n2)cc1	Cycloheximide cs 55.1, Pf growth 96h inconclusive, Shiga toxin inh 120.4
O=C(COc1ccccc1)OCC(=O)c1c[nH]c2ccccc12	Pf growth 96h inconclusive (no result: Cycloheximide cs, Shiga toxin inh)
Cc1ccc(S(=O)(=O)NCC(c2ccc(N(C)C)cc2)N2CCCC2)cc1 (centres undefined)	none (no result: Cycloheximide cs, Pf growth 48h, Pf growth 96h, Shiga toxin inh)
Cc1nc2ccc(S(=O)(=O)NCC(=O)NCc3ccc(Cl)cc3)cc2s1	HCMV antiviral -69!
NCCc1nc2ccccc2s1	none
N#CC1=C(Nc2ccccc2)SC=C(c2ccc(Cl)c(Cl)c2)N=C1N1CCOCC1	Pf growth 48h 13µM, Pf growth 96h inconclusive
COc1cc(C(=O)NC2CCCC2)c(Br)c(OC)c1OC	none
Cc1cc(C)n(CCc2nc(-c3ccc(-c4ccccc4)cc3)cs2)n1	Cycloheximide cs 58, Shiga toxin inh 88, HCMV antiviral -65
CCC(C(=O)OCc1cc(=O)n2nc(CCOC)sc2n1)c1ccccc1 (centres undefined)	none (no result: Cycloheximide cs, Pf growth 48h, Pf growth 96h, Shiga toxin inh)
Cc1cc(N2CCCC2=O)cc(C)c1S(=O)(=O)NCCOc1ccccc1	HCMV antiviral -77
O=S(=O)(c1ccc2c(c1)N(Cc1ccc(Cl)cc1)C1CCCN21)N1CCOCC1 (centres undefined)	Pf growth 48h inconclusive, Pf growth 96h 8.28µM
CCCC(=O)Nc1ccc(C(=O)NCc2ccccc2Cl)cc1	Pf growth 96h inconclusive
Cc1ccc(C)c(OCCC(=O)N(C)CC(=O)Nc2c(C)cccc2C)c1	Pf growth 48h inconclusive (no result: Cycloheximide cs, Shiga toxin inh)
O=C(CSc1ccc(Cl)cc1)NNC(=O)c1ccncc1	none (no result: Cycloheximide cs, Shiga toxin inh)
O=C(NC1CC(=O)N(c2ccc(Cl)cc2)C1)C1CCCCC1 (centres undefined)	none (no result: Cycloheximide cs, Pf growth 48h, Pf growth 96h, Shiga toxin inh)
CCOC(=O)CC1(NC(=O)C2CCC(=O)N(CCc3ccccc3)C2)CCCCC1 (centres undefined)	Cycloheximide cs 19.6, Pf growth 96h inconclusive, Shiga toxin inh 30.3
CCCCCCC1CCC(c2nc(-c3ccncc3)no2)CC1 (centres undefined)	none (no result: Pf growth 48h)
CCn1c2ccccc2c2nc3ccccc3nc21	Pf growth 96h inconclusive (no result: Pf growth 48h, HCMV antiviral)
COc1cc2c(cc1OC)CN(CC(=O)Nc1ccc3c(c1)OC(F)(F)O3)CC2	none (no result: Pf growth 48h)
CC(C)CC(NC(=O)CCCNC(=O)CCC(=O)OC1O[C@H]2OC3(C)CC[C@H]4[C@H](C)CCC(C1C)C24OO3)C(=O)O (some centres undefined)	Pf growth 48h inconclusive, Pf growth 96h inconclusive, HCMV antiviral -63
CCOc1ccc(-c2oc3ccccc3c(=O)c2O)cc1OCC	HCMV antiviral -65 (no result: Cycloheximide cs, Pf growth 48h, Pf growth 96h, Shiga toxin inh)
CC(=O)c1ccc(N2CCN(C(=O)COc3ccc4ccccc4c3)CC2)cc1	HCMV antiviral -62 (no result: Cycloheximide cs, Pf growth 48h, Pf growth 96h, Shiga toxin inh)
CC1(C)Cc2c(cnn2-c2cccc(F)c2)C(NC(=O)c2ccc[n+]([O-])c2)C1 (centres undefined)	none
CCCN1CCN(C(=S)Nc2ccccc2C(F)(F)F)CC1	Pf growth 96h inconclusive, HCMV antiviral -83
C/C(=N\NC(=O)CNc1ccc(F)cc1)c1cc2ccccc2o1	Pf growth 96h inconclusive
Cc1ccc(CNC(=O)Cn2cc(C(=O)c3ccc(Cl)cc3)c(=O)c3ccc(C)nc32)cc1	none (no result: Cycloheximide cs, Pf growth 48h, Pf growth 96h, Shiga toxin inh)
COC(=O)c1cccc(C(=O)Nc2cnc3ccccc3c2)n1	none
CC(C)c1nnc(N2C(=O)c3oc4ccccc4c(=O)c3C2c2ccccc2F)s1 (centres undefined)	none (no result: Cycloheximide cs, Pf growth 48h, Pf growth 96h, Shiga toxin inh)
CN(C)S(=O)(=O)c1cccc(-c2nn(-c3ccccc3)cc2/C=C(\C#N)c2nc3ccccc3[nH]2)c1	Pf growth 48h 2.1µM, Pf growth 96h 1.5µM
CCOC(=O)c1nc(C)n(-c2cc(OC)c(Cl)cc2Cl)n1	Cycloheximide cs 46, Shiga toxin inh 41
CN(CC(=O)NCCC1=CCCCC1)S(=O)(=O)c1ccc2c(c1)CCC(=O)N2	Pf growth 48h inconclusive, Pf growth 96h 3.29µM
COc1ccc(-c2cc(C)nc3c(-c4ccccc4)cnn23)cc1	Cycloheximide cs 41, Shiga toxin inh 90
COc1cc2ccccc2cc1C(=O)Nc1cc(C)ccn1	Cycloheximide cs 42, Shiga toxin inh 104
COc1ccc(NC(=O)CN2CCN(C3c4ccccc4-c4ccccc43)CC2)cc1	Cycloheximide cs 57, Pf growth 48h inconclusive, Pf growth 96h inconclusive, Shiga toxin inh 42
CC(OC(=O)c1cccc(S(=O)(=O)N2CCCCC2)c1)C(=O)NCC1CCCCC1 (centres undefined)	none (no result: Cycloheximide cs, Shiga toxin inh, HCMV antiviral)
CCCCc1nc(N2CCN(C(=O)c3ccco3)CC2)c(C#N)c2c1CCCC2	Cycloheximide cs 21, Pf growth 48h 9.3µM, Pf growth 96h inconclusive, Shiga toxin inh 63
Cc1ccccc1N=Nc1c(O)n(C)c2ccccc12	none
CCC(Oc1ccccc1)C(=O)Nc1nc2ccccc2[nH]1 (centres undefined)	Cycloheximide cs 21.3
Cc1cc2c(cc1C)NC(=O)CC(c1ccccc1)=N2	none (no result: Cycloheximide cs, Pf growth 48h, Pf growth 96h, Shiga toxin inh)
O=C(COC(=O)CCc1ccccc1)NNC(=O)c1ccccc1	none (no result: Cycloheximide cs, Pf growth 48h, Pf growth 96h, Shiga toxin inh)
Cc1nn(-c2cccc(C(=O)O)c2)c(C)c1[N+](=O)[O-]	none
O=C(Nc1nnc(C2=COCCO2)o1)c1cccc([N+](=O)[O-])c1	none
CC(NC(=S)NNS(=O)(=O)c1cccc([N+](=O)[O-])c1)c1ccccc1 (centres undefined)	none
CCN(CC)S(=O)(=O)c1ccc(-c2nnc(SCC(=O)Nc3cc(OC)cc(OC)c3)o2)cc1	Pf growth 48h 13µM (no result: Pf growth 96h)
COc1cc2c(cc1OC)C(COc1ccc([N+](=O)[O-])cc1)N(C(C)=O)CC2 (centres undefined)	Pf growth 48h inconclusive
O=S1(=O)[C@H]2C[C@@H]3C=C[C@@]2(CN1Cc1cccc(C(F)(F)F)c1)O3	Cycloheximide cs 12
CCN1CCN(c2cc(C)c3cc(NC(=S)N4CC(C)CC(C)C4)ccc3n2)CC1 (centres undefined)	Pf growth 48h inconclusive, Pf growth 96h inconclusive, HCMV antiviral inconclusive
CCN(CC)C(=O)CSc1nnc2[nH]c(=O)cc(C)n12	none (no result: Cycloheximide cs, Pf growth 48h, Pf growth 96h, Shiga toxin inh)
CCc1ccccc1Nc1cc(C(=O)NCCCN(C)C2CCCCC2)c2ccccc2n1	none (no result: Cycloheximide cs, Pf growth 48h, Pf growth 96h, Shiga toxin inh)
CCOC(=O)c1ccc(N2C(=O)c3n[nH]c(C)c3C2c2ccc(OCC)cc2)cc1 (centres undefined)	HCMV antiviral -76 (no result: Cycloheximide cs, Pf growth 48h, Pf growth 96h, Shiga toxin inh)
COc1ccc(C(=O)COc2ccc(C)cc2NC(C)=O)cc1	Cycloheximide cs 49, Shiga toxin inh 96
COc1ccc(/C=C2\SC(=O)N(CCNC(=O)Cn3cnnn3)C2=O)cc1	Cycloheximide cs 32, Shiga toxin inh 157 (no result: Pf growth 96h)
CC(C)CNc1nc(Oc2ccc(=O)[nH]n2)nc(N2CCOCC2)n1	none
COc1ccc(OCC(=O)Nc2ccc3oc(-c4ccncc4)nc3c2)cc1	none
CC(C)(C)NC(=O)C(c1ccncc1)N(C(=O)Cn1nnc(-c2ccc(F)cc2)n1)c1ccc(F)cc1 (centres undefined)	Pf growth 48h 2.6µM
